Measurements reported in PubChem BioAssay (EPA / NIEHS).
Results filed as inconclusive are left out. The source made the active and inactive calls. Rule for the calls, unless noted: active = hit-call score of the fitted dose curve at least 0.9, where 1 is the maximum; inconclusive = response in the unintended direction; inactive = score below 0.9.

Key:
[1] = ATG_GAL4_TRANS: Attagene TRANS-FACTORIAL HepG2 Assay for GAL4 (Internal Marker) (AID 2282976); conditions: HepG2 Attagene TRANS GAL4 internal marker reporter
Summary of the method: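 Fluorescence from capillary electrophoresis of labelled RT-PCR products quantifies reporter mRNA induction after 24 h dosing of HepG2 cells carrying transfected GAL4-UAS reporter transcription units. Vehicle DMSO serves as baseline.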

[2] = biological target: Glucocorticoid receptor (Homo sapiens) (UniProt P04150); assay: ATG_GR_TRANS: Attagene TRANS-FACTORIAL HepG2 Assay for human Glucocorticoid Receptor (GR) (AID 2282978); conditions: HepG2 Attagene TRANS GR reporter, mRNA transcription;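 note: activators score as hits since higher reporter transcript over DMSO is fitted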
Summary of the method: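 Measurement of GAL4-UAS-driven reporter mRNA in human HepG2 liver cells 24 h post-dosing, using RT-PCR with fluorescent labelling and capillary electrophoresis; the transfected constructs report exogenous NR-GAL4 chimera activity, fitted upward against DMSO.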

[3] = biological target: Bile acid receptor (Homo sapiens) (UniProt Q96RI1); assay: ATG_FXR_TRANS: Attagene TRANS-FACTORIAL HepG2 Assay for Farnesoid X Receptor (FXR) (AID 2282979); conditions: HepG2 Attagene TRANS FXR-GAL4 reporter transcription;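 note: hits raise reporter mRNA above DMSO so AC50 marks FXR activation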
Summary of the method: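 Chimeric FXR-GAL4 activity in transiently transfected human HepG2 liver cells is scored as induction of reporter mRNA after 24 h of dosing. Detection uses RT-PCR with fluorescent labelling and capillary electrophoresis, with DMSO serving as baseline.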

[4] = biological target: Oxysterols receptor LXR-beta (Homo sapiens) (UniProt P55055); assay: ATG_LXRb_TRANS: Attagene TRANS-FACTORIAL HepG2 Assay for human Liver X Receptor beta (LXRb) (AID 2282981); conditions: HepG2 Attagene TRANS GAL4-LXRb reporter, mRNA
Summary of the method: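 After 24 h of chemical treatment, transfected HepG2 cells yield total RNA; reporter cDNA is PCR-amplified, FAM-labelled, HpaI-cut and run on capillary electrophoresis. Signal reflects chimeric LXRb-Gal4 activity on GAL4-UAS reporters.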

[5] = biological target: human Peroxisome Proliferator-activated Receptor delta (PPARd), PPARD (gene 5467) (UniProt Q03181); assay: ATG_PPARd_TRANS: Attagene TRANS-FACTORIAL HepG2 Assay for human Peroxisome Proliferator-activated Receptor delta (PPARd) (AID 2283002)
Summary of the method: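 Read-out is induced reporter mRNA, quantified by RT-PCR with fluorescent labelling and capillary electrophoresis after 24 h dosing. Cells are HepG2 transiently carrying multiple GAL4-UAS reporter units driven by exogenous NR-GAL4 chimeras; DMSO serves as baseline.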

[6] = biological target: human Thyroid Receptor alpha (THRa1), THRA (gene 7067) (UniProt P10827); assay: ATG_THRa1_TRANS: Attagene TRANS-FACTORIAL HepG2 Assay for human Thyroid Receptor alpha (THRa1) (AID 2283014)
Summary of the method: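 First, HepG2 cells receive multiple GAL4-UAS reporter units and the chimeric receptor. They are then dosed for 24 h, after which RNA is reverse-transcribed, amplified, labelled, HpaI-cut and sized by capillary electrophoresis; gain relative to DMSO is scored.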

[7] = biological target: human Vitamin D Receptor (VDR), VDR (gene 7421) (UniProt P11473); assay: ATG_VDR_TRANS: Attagene TRANS-FACTORIAL HepG2 Assay for human Vitamin D Receptor (VDR) (AID 2283022)
Summary of the method: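 Fluorescence of labelled reporter cDNA fragments, resolved by capillary electrophoresis, gives mRNA induction after 24 h treatment of HepG2 cells carrying transfected Gal4-fusion reporter units. Activity is fitted in the positive direction with DMSO as baseline.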

[8] = ATG_M_19_TRANS: Attagene TRANS-FACTORIAL HepG2 Assay for M19 Transcription Factor (Internal Marker) (AID 2282974); conditions: HepG2 Attagene TRANS-FACTORIAL M19 internal marker reporter
Summary of the method: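 Measured here: internal-marker reporter transcript from HepG2 cells transfected with MRTUs, harvested at 24 h. cDNA PCR products were 6-FAM labelled by primer extension, cut with HpaI for 2 h at 37 C, and resolved by CE.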

[9] = ATG_M_06_TRANS: Attagene TRANS-FACTORIAL HepG2 Assay for M06 Transcription Factor (Internal Marker) (AID 2282983); conditions: HepG2 Attagene TRANS M06 internal marker reporter;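 note: reporter transcript level by RT-PCR then capillary electrophoresis fluorescence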
Summary of the method: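 Human liver HepG2 cells bearing transiently transfected chimeric NR-GAL4 reporter units were treated with chemicals for 24 h. Total RNA was reverse-transcribed, reporter sequences amplified and labelled, then quantified by capillary electrophoresis. Activity was fitted upward relative to DMSO.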

[10] = biological target: Peroxisome proliferator-activated receptor gamma (Homo sapiens) (UniProt P37231); assay: ATG_PPARg_TRANS: Attagene TRANS-FACTORIAL HepG2 Assay for human Peroxisome Proliferator-activated Receptor-gamma (PPARg) (AID 2283007)
Summary of the method: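 Multiplexed reporter transcription units in HepG2, 24 h dosing, reporter transcripts quantified by fluorescent RT-PCR and capillary electrophoresis. Increase over DMSO scored.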

[11] = biological target: human RAR-related Orphan Receptor beta (RORb), RORB (gene 6096) (UniProt Q92753); assay: ATG_RORb_TRANS: Attagene TRANS-FACTORIAL HepG2 Assay for human RAR-related Orphan Receptor beta (RORb) (AID 2283010)
Summary of the method: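 Multiplexed transcription-factor reporter assay: HepG2 cells transiently carrying NR-Gal4/GAL4-UAS constructs, 24 h treatment, mRNA quantified by RT-PCR plus capillary electrophoresis fluorescence; activity scored as induction over DMSO.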

[12] = biological target: Oxysterols receptor LXR-alpha (Homo sapiens) (UniProt Q13133); assay: ATG_LXRa_TRANS: Attagene TRANS-FACTORIAL HepG2 Assay for human Liver X Receptor alpha (LXRa) (AID 2282980); conditions: HepG2 Attagene TRANS reporter, LXRa transactivation
Summary of the method: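 Transient HepG2 transfectants, 24 h dosing, RT-PCR/CE mRNA reporter quantitation; gain-of-signal vs DMSO.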

[13] = biological target: human RAR-related Orphan Receptor gamma (RORg), RORC (gene 6097) (UniProt P51449); assay: ATG_RORg_TRANS: Attagene TRANS-FACTORIAL HepG2 Assay for human RAR-related Orphan Receptor gamma (RORg) (AID 2283011)
Summary of the method: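 Activity is scored as increase in GAL4-UAS reporter mRNA over DMSO, detected by fluorescent RT-PCR and capillary electrophoresis in HepG2 cells transiently expressing a RORg-Gal4 chimera, 24 h after dosing.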

[14] = TOX21_p53_BLA_p4_viability: Viability Assessment in the Tox21 HCT-116 p53 Agonism Beta-lactamase Assay, Phase 4 (AID 2283597);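 note: hits lower the luminescence signal meaning cytotoxicity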
Summary of the method: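 Viability is taken as cellular ATP: after 16 h compound exposure of HCT116 cells and a 2 h room-temperature CCF4-AM substrate step, CellTiter-Glo reagent is added and luminescence is measured 30 min later.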

[15] = CCTE_Harrill_HTTr_Viability_MCF7: CCTE's 6-hour Cell Viability Assessment for the High-Throughput Transcriptomics (HTTr) Platform, in MCF-7 cells cultured in DMEM + 10% fetal bovine serum, Harrill Lab (AID 2284010; active = hit-call score of the fitted dose curve at least 0.9, where 1 is the maximum; inactive = score below 0.9)
Summary of the method: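 Eight-point concentration series, six-hour exposure. Propidium iodide exclusion imaged to assess membrane integrity as a cytotoxicity readout; bidirectional fitting was done with DMSO as negative control and activity baseline.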

[16] = CCTE_Harrill_HTTr_Apoptosis_MCF7: CCTE's 6-hour Apoptosis Assessment for the High-Throughput Transcriptomics (HTTr) Platform, in MCF-7 cells cultured in DMEM + 10% fetal bovine serum, Harrill Lab (AID 2284011; active = hit-call score of the fitted dose curve at least 0.9, where 1 is the maximum; inactive = score below 0.9)
Summary of the method: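 Cells are dosed with test chemicals at eight concentrations and imaged 6 hours later for caspase-3/7 activity using a green fluorogenic detection reagent. Activity is fitted in both directions against DMSO controls.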

[17] = ATG_VDRE_CIS: Attagene CIS-FACTORIAL HepG2 Assay for human Vitamin D Receptor Element (VDRE) (AID 2282968; active = hit-call score of the fitted dose curve at least 0.9, where 1 is the maximum; inactive = score below 0.9); conditions: HepG2 VDRE cis-reporter transcription, actives raise or lower the signal
Summary of the method: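 Measures endogenous factor activity through cis-element-driven reporter transcripts in transiently transfected HepG2. Cells are treated 24 h; reporter mRNA is quantified by RT-PCR and capillary electrophoresis; fitting is bidirectional.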

[18] = biological target: Nuclear receptor subfamily 1 group I member 3 (Homo sapiens) (UniProt Q14994); assay: ATG_CAR_TRANS: Attagene TRANS-FACTORIAL HepG2 Assay for human Constitutive Androstane Receptor (CAR) (AID 2282969); conditions: HepG2 Attagene TRANS-FACTORIAL CAR reporter;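 note: activators raise reporter mRNA above DMSO so AC50 marks induction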
Summary of the method: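 Signal is reporter mRNA induction relative to DMSO, measured 24 h after dosing by RT-PCR with fluorescent primer extension and capillary electrophoresis. Human HepG2 liver cells carried transiently transfected chimeric NR-Gal4/GAL4-UAS reporter constructs.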

[19] = biological target: Nuclear receptor subfamily 4 group A member 2 (Homo sapiens) (UniProt P43354); assay: ATG_NURR1_TRANS: Attagene TRANS-FACTORIAL HepG2 Assay for human Nuclear Receptor Related Protein 1 (NURR1) (AID 2282985); conditions: HepG2 Attagene TRANS reporter, mRNA readout
Summary of the method: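 Measures transcriptional activation by an exogenous NR-Gal4 chimera in transfected HepG2 liver cells. After 24 h, reporter RNA is reverse-transcribed, amplified and resolved by capillary electrophoresis; DMSO defines baseline.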

[20] = ATG_NF_kB_CIS: Attagene CIS-FACTORIAL HepG2 Assay for human Nuclear Factor Kappa B (NF-kB) (AID 2282991; active = hit-call score of the fitted dose curve at least 0.9, where 1 is the maximum; inactive = score below 0.9); conditions: HepG2 Attagene cis-factorial NF-kB reporter mRNA; actives raise or lower the signal
Summary of the method: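 HepG2, transient multi-reporter transfection, cis promoter elements (endogenous TFs). 24 h exposure. Total RNA → RT → PCR → 6-FAM label → HpaI → CE. Gain/loss vs DMSO.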

Measured: AC50

Sequence of Glucocorticoid receptor (Homo sapiens) (P04150 whole entry, looked up, the tested form may be a part): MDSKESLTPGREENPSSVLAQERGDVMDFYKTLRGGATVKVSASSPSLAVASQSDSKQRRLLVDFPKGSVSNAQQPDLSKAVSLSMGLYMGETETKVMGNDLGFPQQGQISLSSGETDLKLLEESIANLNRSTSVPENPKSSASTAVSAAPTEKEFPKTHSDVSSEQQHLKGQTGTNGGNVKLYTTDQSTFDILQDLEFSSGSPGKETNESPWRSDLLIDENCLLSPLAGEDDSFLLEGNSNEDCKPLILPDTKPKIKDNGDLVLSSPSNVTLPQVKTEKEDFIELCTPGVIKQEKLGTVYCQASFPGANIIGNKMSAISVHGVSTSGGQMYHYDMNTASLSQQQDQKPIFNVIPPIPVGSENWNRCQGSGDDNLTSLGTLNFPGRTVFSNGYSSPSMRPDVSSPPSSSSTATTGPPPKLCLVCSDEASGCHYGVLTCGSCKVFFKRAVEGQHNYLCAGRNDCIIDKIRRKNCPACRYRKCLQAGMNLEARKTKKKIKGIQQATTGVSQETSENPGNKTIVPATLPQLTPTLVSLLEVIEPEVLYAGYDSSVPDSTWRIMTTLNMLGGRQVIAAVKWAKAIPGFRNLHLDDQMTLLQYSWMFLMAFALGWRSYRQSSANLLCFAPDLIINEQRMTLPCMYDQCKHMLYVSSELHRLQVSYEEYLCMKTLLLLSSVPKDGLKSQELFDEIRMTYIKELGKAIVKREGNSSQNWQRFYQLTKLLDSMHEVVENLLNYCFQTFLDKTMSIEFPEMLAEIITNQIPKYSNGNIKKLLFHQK
Sequence of Oxysterols receptor LXR-alpha (Homo sapiens) (Q13133 whole entry, looked up): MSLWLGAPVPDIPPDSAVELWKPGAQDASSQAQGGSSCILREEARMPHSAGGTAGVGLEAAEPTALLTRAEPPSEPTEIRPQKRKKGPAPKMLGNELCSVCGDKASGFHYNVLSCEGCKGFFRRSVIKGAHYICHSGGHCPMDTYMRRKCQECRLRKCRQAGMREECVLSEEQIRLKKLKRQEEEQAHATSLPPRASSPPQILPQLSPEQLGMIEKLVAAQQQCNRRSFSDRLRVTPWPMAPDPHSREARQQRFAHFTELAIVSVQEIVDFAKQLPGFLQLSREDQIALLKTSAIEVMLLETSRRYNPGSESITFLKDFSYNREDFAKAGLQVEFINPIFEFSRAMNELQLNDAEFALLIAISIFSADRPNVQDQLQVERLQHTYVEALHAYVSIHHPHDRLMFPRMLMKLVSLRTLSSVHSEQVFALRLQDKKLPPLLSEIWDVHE
Sequence of Bile acid receptor (Homo sapiens) (Q96RI1 whole entry, looked up, the tested form may be a part): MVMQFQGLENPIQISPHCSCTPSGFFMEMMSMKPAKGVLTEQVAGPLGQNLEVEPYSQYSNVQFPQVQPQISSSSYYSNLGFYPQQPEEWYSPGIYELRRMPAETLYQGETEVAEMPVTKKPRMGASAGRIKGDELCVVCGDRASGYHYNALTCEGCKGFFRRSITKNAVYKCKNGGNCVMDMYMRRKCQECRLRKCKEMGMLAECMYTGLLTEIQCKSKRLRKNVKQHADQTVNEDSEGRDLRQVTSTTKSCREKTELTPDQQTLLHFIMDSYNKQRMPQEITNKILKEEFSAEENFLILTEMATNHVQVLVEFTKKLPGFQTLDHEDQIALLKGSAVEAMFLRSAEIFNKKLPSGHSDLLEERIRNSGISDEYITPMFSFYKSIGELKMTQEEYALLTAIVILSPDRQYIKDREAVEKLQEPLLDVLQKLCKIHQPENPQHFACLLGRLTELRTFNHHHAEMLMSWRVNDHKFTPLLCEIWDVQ
Sequence of human RAR-related Orphan Receptor beta (RORb), RORB (gene 6096) (Q92753 whole entry, looked up, the tested form may be a part): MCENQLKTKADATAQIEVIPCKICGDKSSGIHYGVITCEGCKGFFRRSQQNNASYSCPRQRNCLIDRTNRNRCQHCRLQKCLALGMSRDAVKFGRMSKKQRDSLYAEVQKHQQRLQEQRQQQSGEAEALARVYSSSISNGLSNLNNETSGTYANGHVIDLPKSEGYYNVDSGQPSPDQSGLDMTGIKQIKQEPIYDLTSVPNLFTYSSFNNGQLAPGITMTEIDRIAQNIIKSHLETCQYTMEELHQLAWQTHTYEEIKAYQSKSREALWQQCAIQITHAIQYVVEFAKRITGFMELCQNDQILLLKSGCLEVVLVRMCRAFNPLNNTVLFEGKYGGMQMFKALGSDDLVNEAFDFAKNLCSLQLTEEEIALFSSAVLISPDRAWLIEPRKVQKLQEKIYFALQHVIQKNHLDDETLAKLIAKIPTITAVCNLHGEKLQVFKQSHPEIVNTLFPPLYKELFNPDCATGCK
Sequence of human Vitamin D Receptor (VDR), VDR (gene 7421) (P11473 whole entry, looked up, the tested form may be a part): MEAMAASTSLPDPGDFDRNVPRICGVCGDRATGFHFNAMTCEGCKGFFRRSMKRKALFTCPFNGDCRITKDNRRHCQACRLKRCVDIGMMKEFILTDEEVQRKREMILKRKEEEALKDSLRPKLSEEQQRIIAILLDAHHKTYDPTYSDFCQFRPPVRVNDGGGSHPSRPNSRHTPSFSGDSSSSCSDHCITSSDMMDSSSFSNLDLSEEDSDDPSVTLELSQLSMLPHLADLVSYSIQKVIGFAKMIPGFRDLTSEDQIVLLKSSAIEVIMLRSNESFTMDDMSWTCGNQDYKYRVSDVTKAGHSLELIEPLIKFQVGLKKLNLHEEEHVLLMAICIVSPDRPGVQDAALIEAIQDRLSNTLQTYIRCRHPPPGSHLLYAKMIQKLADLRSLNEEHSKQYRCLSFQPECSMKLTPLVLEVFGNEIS
Sequence of human RAR-related Orphan Receptor gamma (RORg), RORC (gene 6097) (P51449 whole entry, looked up, the tested form may be a part): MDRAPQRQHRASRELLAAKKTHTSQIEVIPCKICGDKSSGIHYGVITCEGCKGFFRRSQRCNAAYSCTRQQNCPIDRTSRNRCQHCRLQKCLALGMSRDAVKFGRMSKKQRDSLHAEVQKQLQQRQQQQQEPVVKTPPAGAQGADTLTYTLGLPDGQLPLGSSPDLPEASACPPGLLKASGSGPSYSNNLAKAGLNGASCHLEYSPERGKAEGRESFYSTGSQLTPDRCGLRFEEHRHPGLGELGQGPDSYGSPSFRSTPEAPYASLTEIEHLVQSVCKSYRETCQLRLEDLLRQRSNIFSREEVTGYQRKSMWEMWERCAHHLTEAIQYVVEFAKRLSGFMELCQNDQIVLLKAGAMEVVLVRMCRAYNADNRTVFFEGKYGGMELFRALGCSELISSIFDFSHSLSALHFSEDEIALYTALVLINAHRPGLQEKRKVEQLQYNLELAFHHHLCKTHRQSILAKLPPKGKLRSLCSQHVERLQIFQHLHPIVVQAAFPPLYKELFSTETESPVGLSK
Sequence of Oxysterols receptor LXR-beta (Homo sapiens) (P55055 whole entry, looked up, the tested form may be a part): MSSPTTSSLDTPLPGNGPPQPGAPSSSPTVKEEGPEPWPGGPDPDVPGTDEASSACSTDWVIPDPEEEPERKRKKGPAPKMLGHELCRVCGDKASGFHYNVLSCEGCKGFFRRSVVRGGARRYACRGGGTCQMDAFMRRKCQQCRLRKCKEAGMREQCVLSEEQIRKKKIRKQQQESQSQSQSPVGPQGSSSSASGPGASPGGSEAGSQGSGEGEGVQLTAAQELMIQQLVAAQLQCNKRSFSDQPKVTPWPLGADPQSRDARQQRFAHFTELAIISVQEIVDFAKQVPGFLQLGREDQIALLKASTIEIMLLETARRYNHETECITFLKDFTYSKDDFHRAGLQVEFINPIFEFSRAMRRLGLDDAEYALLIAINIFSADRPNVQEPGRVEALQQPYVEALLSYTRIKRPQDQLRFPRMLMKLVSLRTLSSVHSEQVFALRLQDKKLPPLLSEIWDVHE
Sequence of human Peroxisome Proliferator-activated Receptor delta (PPARd), PPARD (gene 5467) (Q03181 whole entry, looked up, the tested form may be a part): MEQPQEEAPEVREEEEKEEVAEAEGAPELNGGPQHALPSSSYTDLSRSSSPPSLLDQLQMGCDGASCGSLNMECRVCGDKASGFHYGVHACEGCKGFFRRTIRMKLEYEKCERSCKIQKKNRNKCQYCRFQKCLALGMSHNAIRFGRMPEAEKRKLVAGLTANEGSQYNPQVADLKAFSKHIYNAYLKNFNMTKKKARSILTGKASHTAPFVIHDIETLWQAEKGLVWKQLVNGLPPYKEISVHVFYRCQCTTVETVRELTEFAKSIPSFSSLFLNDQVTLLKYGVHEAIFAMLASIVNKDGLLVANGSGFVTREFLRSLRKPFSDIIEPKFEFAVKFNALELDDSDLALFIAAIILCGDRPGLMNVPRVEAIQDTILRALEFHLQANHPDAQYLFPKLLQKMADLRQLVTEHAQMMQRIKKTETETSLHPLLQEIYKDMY
Sequence of Nuclear receptor subfamily 1 group I member 3 (Homo sapiens) (Q14994 whole entry, looked up, the tested form may be a part): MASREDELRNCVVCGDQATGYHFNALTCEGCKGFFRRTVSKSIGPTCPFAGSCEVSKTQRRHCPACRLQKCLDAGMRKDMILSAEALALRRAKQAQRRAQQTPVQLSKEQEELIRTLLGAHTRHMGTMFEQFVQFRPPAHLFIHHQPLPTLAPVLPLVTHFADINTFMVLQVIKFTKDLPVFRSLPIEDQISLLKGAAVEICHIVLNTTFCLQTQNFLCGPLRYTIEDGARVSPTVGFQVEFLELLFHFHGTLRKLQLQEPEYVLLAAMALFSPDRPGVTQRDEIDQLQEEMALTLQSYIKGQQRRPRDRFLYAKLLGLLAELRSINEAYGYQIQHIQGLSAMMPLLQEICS
Sequence of human Thyroid Receptor alpha (THRa1), THRA (gene 7067) (P10827 whole entry, looked up, the tested form may be a part): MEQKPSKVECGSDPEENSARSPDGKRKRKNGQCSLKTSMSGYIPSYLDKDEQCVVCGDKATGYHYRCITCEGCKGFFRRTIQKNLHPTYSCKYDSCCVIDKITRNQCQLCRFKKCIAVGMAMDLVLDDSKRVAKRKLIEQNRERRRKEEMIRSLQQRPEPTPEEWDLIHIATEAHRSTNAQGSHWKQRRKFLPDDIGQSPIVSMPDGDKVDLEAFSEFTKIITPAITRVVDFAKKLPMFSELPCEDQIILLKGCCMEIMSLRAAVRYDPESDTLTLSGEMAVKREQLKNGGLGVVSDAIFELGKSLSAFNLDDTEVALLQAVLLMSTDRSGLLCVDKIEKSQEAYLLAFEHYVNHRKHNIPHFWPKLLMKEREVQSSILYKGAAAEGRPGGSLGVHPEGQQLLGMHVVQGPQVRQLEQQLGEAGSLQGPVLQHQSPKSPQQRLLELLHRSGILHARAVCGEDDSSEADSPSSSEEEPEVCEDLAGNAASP

O=C1NC(=O)[C@@H]2CC=CC[C@H]12
inactive: [1] | [2] | [3] | [4] | [5] | [6] | [7]

NC(=O)c1ccc([N+](=O)[O-])cc1Cl
inactive: [8] | [2] | [3] | [9] | [5] | [10] | [11] | [6]

Cc1cc2nc3c(=O)[nH]c(=O)nc-3n(C[C@H](O)[C@H](O)[C@H](O)CO)c2cc1C
inactive: [8] | [1] | [3] | [12] | [4] | [9] | [11] | [13] | [6] | [14] | [15] | [16]

C=CCOC(=O)C(=C)C
inactive: [17] | [1] | [2] | [9] | [5] | [11] | [7] | [14]

Clc1ccc(Sc2cc(Cl)c(Cl)cc2Cl)cc1
inactive: [17] | [18] | [2] | [12] | [4] | [19] | [10] | [11] | [7] | [14]

C=C(C)C(=O)OCCCCCC
inactive: [17] | [1] | [2] | [12] | [4] | [19] | [20] | [10] | [11] | [6] | [7] | [14]

CN(C)Cc1cc(C(C)(C)C)c(O)c(C(C)(C)C)c1
inactive: [17] | [8] | [12] | [4] | [5] | [10] | [7] | [14]
active: [19] 29.1 µM

CCC(C)(CCC(C)C)C(=O)O (stereo not drawn)
inactive: [8] | [9] | [20] | [5] | [11] | [13] | [7]

CCCOCCC
inactive: [17] | [18] | [1] | [2] | [12] | [4] | [9] | [19] | [10] | [14]

CCCC(=O)OC/C=C(\C)CCC=C(C)C
inactive: [18] | [8] | [1] | [2] | [9] | [19] | [20] | [10] | [13] | [6] | [7]

CC(C)=CCOC(=O)c1ccccc1
inactive: [8] | [2] | [12] | [4] | [9] | [19] | [5] | [13] | [6] | [7] | [14]

CCOC(=O)CC(=O)OCC
inactive: [17] | [8] | [1] | [2] | [3] | [11] | [13] | [6] | [7] | [15] | [16]

O=C(c1ccccc1)c1ccccc1O
inactive: [17] | [18] | [2] | [9] | [20] | [10] | [7]
